# Assay outcomes from PubChem.
# HT1080 IDH1KD tx – qHTS for induction of synthetic lethality in tumor cells producing 2HG: qHTS for the HT-1080-IDH1KD cell line; HT-1080 IDH1 knockdown viability, ATP luminescence, 48 h; Potency, µM (top dose mostly 46.1 µM), usual class: cytotoxic; 2% of 360,000 active
#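 Luminescent ATP read-out (CellTiter-Glo, 10 min at room temperature) after 48 h compound exposure at 37 °C gave viability of IDH1-knockdown HT-1080 cells. Activity was normalised to DMSO and cell-free wells, then fitted as concentration-response curves.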
# KB-3-1 cytotox – qHTS assay for MDR1-selective chemotherapeutics: Primary screen using the parental adenocarcinoma cell KB-3-1. KB-3-1 viability, CellTiter-Glo ATP luminescence, 72 h. Potency, µM (highest dose often 46.1 µM), usual class: cytotoxic. 1.4% of 400,000 active. AID 1347075, 2019; also: nearly all actives have a fitted effect of over 60% in size
#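 Cells are dispensed, compounds pinned in, plates held at 37 °C for 72 h, then CellTiter-Glo is added and luminescence read after 10 minutes. Cell line: parental KB-3-1 in phenol-red-free DMEM, 10% FBS.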
# KB-V1 MDR tox – qHTS assay for MDR1-selective chemotherapeutics: Primary screen using the drug-selected MDR subline cells KB-V1 | 3.4% of 400,000 active | Potency, µM (highest dose often 46.1 µM), most hits filed as cytotoxic | KB-V1 MDR cells viability, CellTiter-Glo, 72 h; also: nearly all actives have a fitted effect of over 60% in size
#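 Readout: CellTiter-Glo luminescence, 10 min after addition. Cells: KB-V1 MDR subline, 72 h at 37 degrees C with compound. Analysis: corrected, normalized data fitted to concentration-effect curves.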
# HT1080-NT tox – qHTS for induction of synthetic lethality in tumor cells producing 2HG: qHTS for the HT-1080-NT fibrosarcoma cell line | AID 686970, 2013 | Potency, µM (top dose mostly 46.1 µM), actives largely listed as cytotoxic | 1.6% of 360,000 active | HT-1080-NT fibrosarcoma viability, CellTiter-Glo ATP luminescence, 48 h;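 also: NT is the 2HG producing partner of a matched IDH1 knockdown line; nearly all actives have a fitted effect of over 55% in size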
#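 A 48-hour cytotoxicity screen used HT-1080-NT cells plated 2 hours before compound delivery. ATP-based CellTiter-Glo luminescence measured viability, normalized to DMSO and no-cell controls.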
# A number is an active result; 0 = inactive; ? = inconclusive; - = not tested or not shown; ! = a repeat was not active. Compounds with a hit are over-represented: about 5.7% of the library has one in this group of screens. Calls follow the shape of the dose curve; as a rule, active = well fitted curve in the direction sought with a large enough effect; inconclusive = small, poorly fitted or top-dose-only effect, or another doubt; inactive = no such curve, though single readings can be large; an effect the other way counts as inactive or inconclusive.
SMILES,HT1080 IDH1KD tx,KB-3-1 cytotox,KB-V1 MDR tox,HT1080-NT tox
CCc1ccc(-n2c(SCC(=O)c3ccc4c(c3)NC(=O)CO4)nc3ccccc3c2=O)cc1,0,21µM,?,0
CNC(=S)N1N=C(c2ccc(C)cc2)CC1c1cc(OC)ccc1OC (configuration not stated),21µM,12µM,?,?
c1ccc2sc(N3CCCCC3)nc2c1,0,0,0,0
CS(=O)(=O)c1nc([N+](=O)[O-])nn1CCCc1ccccc1,?,26µM,?,?
C=CC[n+]1c(-c2ccc(Cl)cc2Cl)csc1Nc1c(C)n(C)n(-c2ccccc2)c1=O,14.6µM,?,0,20.6µM
COc1c(N2CCN(C(=S)NCc3ccccc3)C(C)C2)c(F)cc2c(=O)c(C(=O)O)cn(C3CC3)c12 (configuration not stated),18µM,?,0,?
COc1ccccc1N1CCN(C(=O)c2cnn(-c3cccc(Cl)c3)c2C2CCN(C(=O)OC(C)(C)C)CC2)CC1,-,0,0,-
Cc1ccccc1OCCC(=O)Nc1ccccc1C(=O)N1CCCCC1,0,0,8.2µM,0
CCSc1nc2ccccc2n1C(=O)/C=C/c1ccc(OC)c(OC)c1,5.8µM,?,?,8.2µM
O=C(CCc1nnc2ccc(N3CCCC3)nn12)Nc1cc(F)ccc1F,0,0,0,0
Cc1ccc(S(=O)(=O)C(CNC(=O)COc2ccccc2)c2ccco2)cc1 (configuration not stated),-,0,0,-
COc1cc2nc(N3CCOCC3)nc(NC3CC3)c2cc1OC,0,-,-,0
COCCNC(=O)c1ccc(-c2ccc(OC)cc2C)c2ccoc12,0,0,0,0
CC(C)C(NC(=O)c1ccc(Cl)cc1)C(=O)NC1=NCCS1 (configuration not stated),0,0,21µM,0
COc1cccc(-c2c(-c3cc(OC)cc(OC)c3)n(C)c3ccc(-c4cnc(OC)nc4)cc23)c1,0,13µM,?,0
O=C(Cc1ccc(Br)cc1)NCc1ccccc1,2.91µM,5.8µM,4.61µM,8.2µM
O=C(NC(Cc1c[nH]c2ccccc12)C(=O)Nc1ccc(F)c([N+](=O)[O-])c1)c1cccs1 (configuration not stated),?,?,6.5µM,?
O=C(Nc1ccc(Cl)cc1)c1ccc(-n2cnnc2)cc1,-,0,0,-
CCCn1c(=O)c2c(nc3n2CCCN3CCc2ccccc2)n(C)c1=O,0,0,?,0
O=C(Nc1cccc(Cl)c1)N(Cc1nc2ccccc2c(=O)[nH]1)Cc1cccs1,0,0,16µM,0
O=C(c1ccccc1)c1ccc(OCCOCCN2CCN(Cc3ccccc3)CC2)cc1,?,0,?,18µM
CCNc1cc(S(=O)(=O)C(F)(F)F)ccc1N,0,?,23µM,0
COc1ccccc1NC(=O)COc1ccc(-c2nn(C)c(=O)c3ccccc23)cc1,0,?,18µM!,0
COc1ccc(NC(=O)CSc2nnc3c4c(nc(-c5ccccc5)n23)CC(C)(C)OC4)cc1,0,0,2.91µM,0
COc1ccc(CNC2CCSc3ccccc32)cc1OC (configuration not stated),0,0,0,0
SMILES,HT1080 IDH1KD tx,KB-3-1 cytotox,KB-V1 MDR tox,HT1080-NT tox
CCCC(=O)NC(c1ccccc1)c1ccc2cccnc2c1O (configuration not stated),?,?,?,0
O=C1c2ccccc2-c2onc3ccc(Oc4ccccc4)c1c23,4.1µM,?,23µM,0
OCCSc1nc(-c2ccccc2)nc2ccc(F)cc12,0,0,0,0
COc1ccc(NC(=O)CCCSc2ccccc2)cc1S(N)(=O)=O,0,0,0,0
COc1ccc(/C=C2\CCC(C3CCCC3)C2=O)cc1Cn1cccn1 (configuration not stated),0,0,23µM,0
Cc1cccc(NC(=O)c2ccccc2SCc2ccc(F)cc2)n1,0,0,20.6µM,0
CCc1ccc2c(c1)C1(C(=O)N2)N2CCCC2C(C(=O)c2ccc3ccccc3c2)C12C(=O)Nc1ccccc12 (configuration not stated),21µM,?,?,18µM
CC(C)N(c1ccccc1)c1ccc(NC(=S)NCCN(C)C)cc1,21µM,?,0,16µM
COc1ccccc1CNC(=O)c1cc2cccc3c2n1CCS3,-,0,0,-
Cc1cc(C(=O)CSc2nnc(-c3ccco3)o2)c(C)n1-c1ccc2c(c1)OCCO2,0,0,?,0
Cc1ccc(Cl)cc1NC(=O)C(=O)NCCc1sc(-c2ccc(F)cc2)nc1C,-,0,0,-
CCOc1ccc2[nH]c(C(=O)N/N=C/c3ccc(OC)cc3)cc2c1,1.3µM,1.5µM,?,0.92µM
O=C(CCS(=O)(=O)c1cccc2nonc12)N1CCOCC1,0,0,0,?
O=C(NCc1ccc(F)c(F)c1)C1Cc2c(-c3ccc4c(c3)OCO4)ccnc2O1 (configuration not stated),?,8.2µM,4.11µM,?
COc1cccc(/C=N/Nc2snc(SC)c2C#N)c1O,?,13µM,16µM,?
CCCc1cc(=O)[nH]c(SCC(=O)NC(=O)NC2CCCC2)n1,0,?,4.11µM,0
COCCNc1ccc(-c2nc(-c3ccccn3)no2)cc1[N+](=O)[O-],-,0,0,-
Cc1sc(NC(=O)c2ccco2)nc1-c1ccc2c(c1)CC(C)N2C(=O)C1CC1 (configuration not stated),7.9µM,?,?,7.9µM
CCCOc1ccc(C2C(=O)N(C3CCCCCC3)CC(=O)N2Cc2ccco2)cc1OC (configuration not stated),0,0,1.3µM,0
O=C1N(Cc2ccc(F)cc2Cl)c2ccccc2C12OCCCO2,0,?,18µM,0
COc1ccc(-c2cc(-c3ccc(C)cc3)nc3c2COc2ccccc2-3)cc1,-,0,0,-
Cn1c(=O)c2c(c3ccccc31)OC(=O)CC2c1cccc(F)c1 (configuration not stated),-,0,0,-
COc1ccccc1N1CCN(C(=O)C2CCN(S(=O)(=O)Cc3ccccc3)CC2)CC1,-,0,0,-
O=C1C2C3C=CC(CO)(O3)C2C(=O)N1c1ccccc1-c1ccccc1 (configuration not stated),1.6µM,0,0,3.2µM
N=C1CCC(=N)c2c1c(O)c1ccccc1c2O,?,0,0,23µM
SMILES,HT1080 IDH1KD tx,KB-3-1 cytotox,KB-V1 MDR tox,HT1080-NT tox
COc1ccc(/C=C2/SC(=S)N(Cc3ccccc3)C2=O)cc1O,?,0,0,0
CCOC(=O)c1sc(N2C(=O)c3oc4ccc(F)cc4c(=O)c3C2c2ccc(C)cc2)nc1C (configuration not stated),-,0,0,-
Cc1ccccc1C(=O)c1cccn1CC(=O)NCCN1CCN(c2cccc(C)c2C)CC1,21µM,?,0,23µM
O=C(Nc1cccc(Cl)c1)c1ccccc1,0,0,0,0
Clc1ccc(-c2cn(-c3ccccc3)c3[n+]2CCS3)cc1,0,13µM,0,0
CCOc1ccc(C(=O)Nc2ccc(-c3nc4ccccc4[nH]3)cc2)cc1Cl,-,0,?,-
Cc1ccc([N+](=O)[O-])cc1NC(=O)CN(C(=O)c1ccc(Cl)cc1)C1CCCCC1,?,?,23.1µM,0
